An excerpt weighted towards active compounds, which were near 9.2% of everything screened.
SMN2 splice up: enhancers of SMN2 splice variant expression; 210,000 tested, 2.8% active; Potency, µM (series often up to 46.1 µM), hits mostly activators; AID 1458; HEK293 SMN2-luciferase splicing reporter, luminescence, 30-36 h; note: nearly all actives have a fitted effect of over 55% in size
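HEK293 cells carry an SMN2 […]–luciferase reporter in which exon 7 inclusion puts luciferase in frame. Cells were plated 10-12 h before compound addition, then incubated 30-36 h at 37C. ONE-Glo luminescence was read; sodium butyrate at 4.5 mM final served as control.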
ELG1 genotoxic: induces genotoxicity in HEK293T cells with luciferase-tagged ELG1. HEK293T ELG1-luciferase reporter, luminescence, 16 h. Potency, µM (doses to about 46 µM), actives largely listed as activators. 330,000 tested, 1.3% active. AID 504466; note: nearly all actives have a fitted effect of over 60% in size
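HEK293T cells expressing luciferase-tagged ELG1 were exposed to compound or DMSO vehicle for 16 hr at 37 °C and 5% CO2. Luciferase activity was then measured with ONE-Glo after 30 min at room temperature.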
Rab9 promoter act: activates the Rab9 promoter | Potency, µM (titrated, usually from 9.22 µM), hits mostly activators | 320,000 tested, 2.8% active | Huh7 Rab9 promoter-luciferase reporter, luminescence, 24 h; note: nearly all actives have a fitted effect of over 60% in size
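Stable Rab9-luc Huh7, 1500 cells/well, 2 h settle; cmpd in DMSO, 24 h, 37 °C/5% CO2; luciferase reagent 10 min RT; luminescence.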
NPC1 promoter act: activators of NPC1 promoter; Huh7 NPC1 promoter luciferase reporter, 24 h; Potency, µM (doses to about 9.22 µM), most hits filed as activators; 320,000 tested, 2.4% active; note: nearly all actives have a fitted effect of over 60% in size
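Luciferase expression driven by the NPC1 promoter was measured in stably transfected Huh7 cells after a 24 h compound incubation, using a luciferase reagent and a luminescence read.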
FLuc modulator: inhibits or activates purified firefly luciferase, miR-21 counter-screen | purified FLuc, Km substrates, luminescence inhibition | 360,000 tested, 6.9% active | Potency, µM (highest dose often 57.5 µM), usual class: inhibitors; note: nearly all actives have a fitted effect of over 55% in size
Target sequence (P08659 whole entry, looked up): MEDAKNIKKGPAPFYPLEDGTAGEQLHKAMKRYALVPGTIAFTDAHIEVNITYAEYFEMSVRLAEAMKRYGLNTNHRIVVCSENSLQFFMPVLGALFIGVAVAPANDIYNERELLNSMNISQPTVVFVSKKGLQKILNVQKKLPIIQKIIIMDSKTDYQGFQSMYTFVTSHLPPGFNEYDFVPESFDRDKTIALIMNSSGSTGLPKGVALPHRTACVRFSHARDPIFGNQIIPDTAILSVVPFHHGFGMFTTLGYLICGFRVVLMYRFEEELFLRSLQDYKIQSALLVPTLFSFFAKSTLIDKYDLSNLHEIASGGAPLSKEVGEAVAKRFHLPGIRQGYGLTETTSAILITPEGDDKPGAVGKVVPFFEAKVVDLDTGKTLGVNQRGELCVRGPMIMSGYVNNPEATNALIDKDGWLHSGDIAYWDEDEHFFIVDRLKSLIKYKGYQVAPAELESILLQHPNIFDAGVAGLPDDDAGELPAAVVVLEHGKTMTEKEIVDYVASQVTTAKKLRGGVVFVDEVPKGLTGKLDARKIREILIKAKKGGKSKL
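Biochemical qHTS of compounds, final roughly 60 µM downward over six points, against 10 nM purified firefly luciferase using Km concentrations of substrates (10 uM D-luciferin, 10 uM ATP) in Tris acetate pH 7.5 buffer; luminescence output.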
ELG1 DNA repair: inhibitors of ELG1-dependent DNA repair in HEK293T cells. HEK293T ELG1-luciferase reporter, luminescence, 16 h; DNA damage induced by 5-fluorouridine. Potency, µM (highest dose often 46.1 µM), actives largely listed as inhibitors. 330,000 tested, 2.3% active; note: nearly all actives have a fitted effect of over 55% in size
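HEK293T cells expressing luciferase-tagged ELG1 (2,000/well) received 5-Fluorouridine plus compound or DMSO for 16 hr at 37 °C. Luciferase was read by ONE-Glo luminescence after 30 min at room temperature.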
A number is an active result; – = inactive; ? = inconclusive; · = not tested or not shown. Calls come from the whole dose curve; as a rule, active = well fitted curve in the direction sought with a large enough effect; inconclusive = small, poorly fitted or top-dose-only effect, or another doubt; inactive = no such curve, though single readings can be large; an effect the other way counts as inactive or inconclusive.

SMILES	SMN2 splice up	ELG1 genotoxic	Rab9 promoter act	NPC1 promoter act	FLuc modulator	ELG1 DNA repair
COc1ccc(C2=C(c3ccc(OC)c(OC)c3)CN3CCCCC3C2)cc1 (centres undefined)	·	–	·	·	·	–
CCn1c(SCC(=O)Nc2nc(-c3ccc(C)cc3)cs2)nnc1-c1ccccc1	–	–	–	–	23.9µM	25.9µM
CCCCc1c(O)nc2sc3cc(OC)ccc3n2c1=O	–	?	–	–	11µM	?
CN1C(=O)S/C(=C/c2cccnc2)C1=O	–	–	–	–	–	–
CCN1C(=O)/C(=C2\C=Cc3cc(C)ccc3N2CC)OC1=S	–	–	–	–	–	–
CC1CCCN(C(=O)COC(=O)CNC(=O)c2sc3ccccc3c2Cl)C1 (centres undefined)	·	–	–	–	24µM	–
C=CCN=C1NN=C(c2cc(C)n(CCOC)c2C)CS1	–	–	–	–	0.38µM	?
CC1CCN(c2nc3c(c(=O)n(C)c(=O)n3C)n2CCSc2ncccn2)CC1	–	–	–	–	–	–
Cc1cc(C)cc(NC(=S)Nc2cccc3ccccc23)c1	·	?	2.5µM	2.5µM	21µM	?
CCn1c2ccccc2c2cc(CN3CCN(Cc4ccccc4Cl)CC3)ccc21	–	·	·	·	–	·
COc1ccc(CCNC(=O)c2n[nH]c3ccccc23)cc1	–	–	–	–	21µM	–
CCCOc1ccc(Br)cc1-c1cc(-c2ccc(Cl)cc2)[nH]c1-c1ccncc1	–	·	·	·	·	·
COc1ccc(/C=N/Nc2ccc([N+](=O)[O-])cc2)cc1O	·	11.6µM	?	–	7.57µM	?
COc1ccc2[nH]c(C(=O)Nc3ncc(C)cc3Br)cc2c1	·	–	–	–	19µM	–
Cn1c(-c2ccc(CN3CCCCC3)o2)nc2ccccc21	13µM	?	?	?	15µM	?
c1ccc2c(Cn3nnc4ccccc43)cccc2c1	–	–	–	–	–	–
Cc1cc(C)c(NC(=O)Cn2cc(S(=O)(=O)Cc3ccccc3F)c3ccccc32)c(C)c1	·	·	·	·	–	·
COc1cccc(NC(=O)N2CCC(NC(=O)c3ccco3)CC2)c1	·	–	–	–	–	–
Cc1cc2oc(C(=O)Nc3nonc3C)c(C)c2cc1C	·	10µM	4µM	1.1µM	2.4µM	?
Cc1nc(S(=O)(=O)N2CCN(c3ccc(Cl)cc3)CC2)cn1C	·	·	·	·	–	·
Cc1ccc(O)c(C2=Nc3ccccc3C2(C)C)c1	–	?	?	–	12µM	?
COc1ccccc1NC(=O)Nc1nc(CC(=O)N2CCN(c3ccccc3OC)CC2)cs1	·	–	–	–	17µM	?
COCCC(=O)N1CCC(Oc2ccc(C(=O)N3CCCCC3COC)cc2)CC1 (centres undefined)	·	–	–	–	–	–
COc1ccc(Cc2nnc(NC(=O)Nc3cccc(OC)c3)s2)cc1	·	–	–	–	–	–
COc1ccc(CNC(=O)c2cnc(N3CCCC3)nc2C)cc1	·	·	·	·	–	·
SMILES	SMN2 splice up	ELG1 genotoxic	Rab9 promoter act	NPC1 promoter act	FLuc modulator	ELG1 DNA repair
COc1ccc(C(=O)c2c[nH]c3ccccc23)cc1	?	·	·	·	3.4µM	·
Cc1nnc(SCC(=O)Nc2cccc(S(=O)(=O)N3CCCCC3)c2)s1	·	–	–	–	·	–
O=C(CCc1nc2ccccc2s1)Nc1ccccc1	–	–	–	–	?	–
O=C(c1cc(-c2ccccc2)nc2ccccc12)N1CCN(C2CCS(=O)(=O)C2)CC1 (centres undefined)	·	–	–	–	27µM	–
Cc1ccccc1CN(C)C(C)C(=O)NCc1ccccc1 (centres undefined)	·	–	–	–	–	–
O=C(Nc1ccc2nccnc2c1)Nc1ccccc1Cl	·	–	?	?	?	?
CCOC(=O)N1CCC(NC(=O)c2ccc3c(c2)N(Cc2ccc(Cl)cc2)C(=O)c2ccccc2S3(=O)=O)CC1	–	·	·	·	–	·
COc1cccc(NC(=O)c2cc3ccccc3cc2OC)c1	·	?	–	–	9.5µM	?
O=c1sc2ccccc2n1COc1ccc(Cl)cc1	–	?	?	–	19µM	?
CC(=O)N1CCN(c2ccc(NC(=S)NC(=O)c3ccc(C)c([N+](=O)[O-])c3)cc2)CC1	·	–	–	–	–	20.6µM
N/C(=N\OC(=O)c1ccc2ccccc2c1)c1ccc(Br)cc1	?	–	–	–	–	?
CC(C)CCn1c(=O)c2sccc2n2c(CCCC(=O)N3CCN(c4ccccn4)CC3)nnc12	·	–	–	–	–	–
O=[N+]([O-])c1nn(-c2ccc3c(c2)OCCO3)n(O)c1=NCc1ccc(F)cc1	3.98µM	?	3.55µM	?	4.26µM	?
Cn1ccnc1SCC(=O)NC1CCCC1	·	–	–	–	–	–
CC(C)C(=O)NNC(=O)CSc1nnnn1C(C)C	–	–	–	–	–	–
CC(=O)c1ccc(/C=C/c2nc3ccccc3n2C)o1	·	16.4µM	1µM	1.26µM	5.36µM	?
O=C(c1cn[nH]c1)c1cc(F)ccc1O	–	–	–	–	–	21µM
O=C(/C=C/c1ccccc1Cl)NC(=S)Nc1ccccc1C(=O)NC1CCCCC1	–	–	?	–	16.9µM	–
CC(=O)c1ccc(NC(=S)NCCc2cccc(Cl)c2)cc1	12.6µM	?	2.82µM	?	–	?
O=C(Cc1ccc(NC2=NC3CS(=O)(=O)CC3S2)cc1)NCc1ccc(Cl)cc1 (centres undefined)	·	–	–	–	–	–
Cc1ccc(Cl)c(OCC(=O)NCC(c2cccs2)N2CCOCC2)c1 (centres undefined)	·	?	–	–	–	?
COc1ccc(CCNC(=O)c2cc(C(=O)c3cc(Cl)ccc3O)cn(CCc3ccc(OC)cc3)c2=O)cc1	–	–	–	–	–	?
CC(NC(=O)c1ccc(Cn2c(SCc3ccccc3)nc3cccnc32)cc1)c1ccccc1 (centres undefined)	·	·	·	·	–	·
COc1cc2c(cc1OC)C(C)N(C(=O)Cn1ncc3c1-c1cc(C)ccc1OC3)CC2 (centres undefined)	–	–	–	–	–	18µM
COc1ccc(-c2ccc(NS(=O)(=O)c3ccc([N+](=O)[O-])cc3)cc2)nn1	·	–	–	–	–	–
SMILES	SMN2 splice up	ELG1 genotoxic	Rab9 promoter act	NPC1 promoter act	FLuc modulator	ELG1 DNA repair
CC(C)(C)c1ccc(/C=C(\C#N)C(=O)Nc2ccccn2)cc1	·	–	–	–	8.5µM	–
CC(=O)OC[C@H]1O[C@@H](O[C@H]2C[C@]3(C)C(C[C@@H](O)C4C([C@]5(C)CC[C@@H](C(C)(C)O)O5)CC[C@]43C)[C@@]3(C)CC[C@H](O)C(C)(C)C23)[C@H](O[C@@H]2O[C@@H](C)[C@H](O)[C@@H](O)[C@H]2O)[C@@H](O)[C@@H]1O (some centres undefined)	·	–	·	·	·	–
O=C(NCCc1ccccc1)c1nc(-c2cccs2)no1	14µM	?	5.6µM	?	13µM	?
CC(/C=C/c1ccccc1)=N/NC(=O)c1cc([N+](=O)[O-])cc([N+](=O)[O-])c1	–	–	–	–	–	–
COc1ccc(OC)c(CNC(=O)c2ccc3c(c2)c(C)c(C)n3Cc2ccc(Cl)cc2)c1	·	·	·	·	–	·
COc1cccc(Nc2nc3ccc(C(=O)c4ccccc4)cc3n3c(C)nnc23)c1	–	·	·	·	–	·
Cc1nn(-c2ccccc2)c(Cl)c1/C=N/NC(=O)c1ccco1	22.4µM	?	2.51µM	3.16µM	3.79µM	?
C=C(C)C(=O)N1CC2(CC(c3cccc(NC(=O)CC)c3)=NO2)C[C@H]1C(N)=O (some centres undefined)	·	–	–	–	–	–
CCc1ccc(C(=O)CN2C(=O)NC(C)(CCc3ccccc3)C2=O)cc1 (centres undefined)	–	–	–	–	–	–
c1cc2cc(-c3c(-c4ccc5c(c4)OCO5)noc3-c3ccsc3)ccc2[nH]1	·	–	?	?	11µM	?
COc1ccc(Oc2cc(C)c3ccccc3n2)cc1	–	–	–	–	?	?
CN(NC1OC(=O)c2ccccc21)c1ccccc1[N+](=O)[O-] (centres undefined)	·	–	–	–	?	–

Bioassay records from PubChem BioAssay.
